KDM4E inh: JMJD2E (human) inhibition; B2RXH2; JMJD2E catalytic domain, FDH-coupled NADH fluorescence (FDH is formaldehyde dehydrogenase); Potency, µM (top dose mostly 57.1 µM), usual class: inhibitors; 230,000 compounds, 1.6% hits; active means well fitted inhibition curve with a large enough effect, not every such curve was filed as active; inconclusive means small, poorly fitted or top-dose-only effect, or another doubt; inactive means no such curve, though single readings can be large or run the other way; further: nearly all actives have a fitted effect of over 50% in size
BLM inh: blocks DNA unwinding by human BLM helicase; Potency, µM (series often up to 56.1 µM), hits mostly inhibitors; P54132; recombinant BLM DNA unwinding, fluorescence dequenching; 350,000 compounds, 0.2% hits; further: nearly all actives have a fitted effect of over 35% in size
TDP1 inh: blocks human tyrosyl-DNA phosphodiesterase 1; recombinant TDP1, AlphaScreen DNA substrate cleavage; Potency, µM (titrated, usually from 130 µM), most hits filed as inhibitors; 350,000 compounds, 0.28% hits; AID 485290; further: nearly all actives have a fitted effect of over 40% in size
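Enzyme-compound mixtures sat 15 min at room temperature, followed by a 5 min reaction with 15 nM final substrate and 10 min with AlphaScreen beads. Recombinant human Tdp1 was used at 1 nM final.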
RECQ1 inh: RECQ1 (human) helicase inhibition | RECQ1 DNA unwinding, red fluorescence kinetic read | 240,000 compounds, 0.54% hits | P46063 | Potency, µM (titrated, usually from 57.3 µM), most hits filed as inhibitors; further: nearly all actives have a fitted effect of over 30% in size
Target sequence (P46063 whole entry, looked up): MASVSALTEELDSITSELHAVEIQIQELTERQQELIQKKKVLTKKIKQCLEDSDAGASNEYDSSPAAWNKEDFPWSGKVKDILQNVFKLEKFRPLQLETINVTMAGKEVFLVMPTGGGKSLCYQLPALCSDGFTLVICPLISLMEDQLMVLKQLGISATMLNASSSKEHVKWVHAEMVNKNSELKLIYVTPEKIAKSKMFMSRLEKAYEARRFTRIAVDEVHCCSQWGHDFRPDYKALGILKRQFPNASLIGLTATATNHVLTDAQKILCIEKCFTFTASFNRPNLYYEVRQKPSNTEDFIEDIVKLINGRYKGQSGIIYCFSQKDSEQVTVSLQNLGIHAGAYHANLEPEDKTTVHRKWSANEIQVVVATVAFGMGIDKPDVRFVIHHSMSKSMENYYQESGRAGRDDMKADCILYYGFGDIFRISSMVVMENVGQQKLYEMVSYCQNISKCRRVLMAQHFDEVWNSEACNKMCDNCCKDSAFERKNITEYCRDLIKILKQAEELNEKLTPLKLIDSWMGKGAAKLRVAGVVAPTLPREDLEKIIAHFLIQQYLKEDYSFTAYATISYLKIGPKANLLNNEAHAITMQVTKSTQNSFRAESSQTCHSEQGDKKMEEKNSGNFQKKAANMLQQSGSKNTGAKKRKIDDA
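RECQ1T1 50 nM; forked duplex (20 bp + 30-nt ss tails) 200 nM, ATP 2 mM final; pH 8.0, 2 mM MgCl2, 2.5 ug/ml poly(dI-dC); 15 min compound preincubation; discontinuous kinetic read over 2 h at RT.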
APEX1 inh: blocks human APE1 abasic DNA cleavage; Potency, µM (doses to about 65.8 µM), actives largely listed as inhibitors; 350,000 compounds, 0.35% hits; recombinant APE1, TAMRA/BHQ-2 abasic DNA cleavage fluorescence; further: nearly all actives have a fitted effect of over 55% in size
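APE1 at 0.75 nM preincubated 15 min at room temperature with compound. Reaction then started with 50 nM double-stranded THF-abasic substrate labelled with TAMRA/BHQ-2, and 525/598 nm fluorescence read kinetically. Activity taken as third-minus-first read difference, normalized to DMSO and NSC13755 controls.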
KAT2A inh: blocks human GCN5L2 histone acetyltransferase; Q92830; GCN5L2 HAT assay, ThioGlo1 CoA-SH fluorescence; Potency, µM (doses to about 58.9 µM), most hits filed as inhibitors; 390,000 compounds, 0.21% hits; AID 504327
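Titration-based screen in which CoA formation is detected via maleimide probe ThioGlo1 (50uM) turning fluorescent on thiol reaction; substrates H3(1-25) 75uM and acetyl-CoA 70uM, GCN5L2 20nM, 20 min incubation at room temperature.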
Large screens that a line does not name were inactive. The full list was thinned out, with hits kept by preference. Unless noted, the call rests on the fitted dose curve; in most records, active means well fitted curve in the direction sought with a large enough effect; inconclusive means small, poorly fitted or top-dose-only effect, or another doubt; inactive means no such curve, though single readings can be large; an effect the other way counts as inactive or inconclusive.

CCCCC(NC(=O)COc1cc2c(c3oc(=O)cc(C)c13)CCC(C)(C)O2)C(=O)O (stereo unspecified)	KAT2A inh 35µM (no result: KDM4E inh, TDP1 inh, RECQ1 inh)
O=C(CNCC1CCCCC1)Nc1ccc(N2CCCCC2)cc1	KDM4E inh 28µM
Cc1ccc(O)c(C=Nc2cc(C)ccc2O)c1	KDM4E inh 20µM
Cc1ccc(C2CC(=O)Oc3cc4c(cc32)OCO4)cc1 (stereo unspecified)	RECQ1 inh 32µM, APEX1 inh inconclusive, KAT2A inh inconclusive (no result: KDM4E inh)
O=C(C1CCCN(Cc2ccccc2C(F)(F)F)C1)N1CCCCC1 (stereo unspecified)	KDM4E inh inconclusive, KAT2A inh 1µM
CCOC(=O)NNc1ccc2nonc2c1[N+](=O)[O-]	KDM4E inh 6.3µM, RECQ1 inh inconclusive, APEX1 inh inconclusive (no result: TDP1 inh)
Cc1c(C=O)c(Cl)n(C)c(=O)c1C#N	KDM4E inh 20µM
CC1CCC2C(=O)N3C(CCC(C)C3c3ccc(-c4ccco4)cc3)C(=O)N2C1c1ccc(-c2ccco2)cc1 (stereo unspecified)	BLM inh 3.5µM, TDP1 inh 3.5µM, RECQ1 inh 2.5µM, APEX1 inh 4µM (no result: KDM4E inh, KAT2A inh)
O=C1c2c(O)cccc2[C@H]([C@@H]2O[C@H](CO)[C@@H](O)[C@H](O)[C@H]2O)c2cc(CO)cc(O)c21	none (no result: KDM4E inh, BLM inh, TDP1 inh, RECQ1 inh, KAT2A inh)
Cc1ccc(C(=O)Nc2ccc(N3CCCC3)cc2)c(C)c1	KDM4E inh 25µM (no result: TDP1 inh)
CC1CCN(CC(=O)Nc2ccc(N3CCCCCC3)cc2)CC1	KDM4E inh 22µM
Cc1cc(=O)n(CCc2ccccc2)c(O)c1C#N	KDM4E inh 11µM
NC(=S)N/N=C/c1c(O)ccc2ccccc12	KDM4E inh 7.08µM
CC(C)(C)[C@H]1C=C(C(=O)Nc2ccccc2)O[C@@H](OCc2ccc(CO)cc2)C1	RECQ1 inh 28µM
O=C1/C(=C\c2ccc(O)c(O)c2)N=C2CCCCCN12	KDM4E inh 13µM
CCN1C(=O)/C(=C/C=C2/CCCN2C)OC1=S	KDM4E inh 11µM
O=C(/C=C/c1ccc2c(c1)OCO2)c1ccc[nH]1	none
Cc1[nH]n(-c2ccccc2)c(=O)c1C=Nc1cccc2cccnc12	KDM4E inh inconclusive
Cc1cc2c(s1)c1cnn(Cc3ccc(C(F)(F)F)cc3)c(=O)c1n2C	none (no result: KDM4E inh, BLM inh, RECQ1 inh, APEX1 inh, KAT2A inh)
O=C(CN1C(=O)c2ccccc2S1(=O)=O)c1ccc(O)c(O)c1	KDM4E inh 14µM (no result: TDP1 inh)
CC(C)(C)c1nnc(N/N=C/c2ccccc2O)n(N)c1=O	KDM4E inh 28µM
CCC(Nc1ncnc2ccc(-c3c(C)noc3C)cc12)c1ccccc1 (stereo unspecified)	none (no result: KDM4E inh, KAT2A inh)
COc1ccc(-c2cc3ccc(O)c(CN4CCCC4)c3oc2=O)cc1OC	KAT2A inh 14.1µM (no result: KDM4E inh, RECQ1 inh, APEX1 inh)
CCOC(=O)c1ccc2c(c1)N(Cc1cccc(C(F)(F)F)c1)C(=O)c1ccccc1S2(=O)=O	none (no result: KDM4E inh, RECQ1 inh, APEX1 inh)
CCN(CC)c1ccc(/C=N/NC(=O)CCC(=O)NCc2ccccc2)c(O)c1	KDM4E inh 25µM
OC[C@@H]1[C@@H](c2ccc(Cl)cc2)C(c2ccccc2)=NN1c1ccccc1	TDP1 inh inconclusive, KAT2A inh inconclusive (no result: KDM4E inh)
CSCC[C@H](NC(=O)[C@H](CC(C)C)NC(=O)[C@H](CO)NC(=O)[C@H](CCC(=O)O)NC(=O)[C@H](CC(C)C)NC(=O)[C@H](Cc1ccc(O)cc1)NC(=O)[C@H](CCCCN)NC(=O)[C@H](CCCCN)NC(=O)[C@H](C)NC(=O)[C@H](CO)NC(=O)[C@H](CC(C)C)NC(=O)[C@H](CCC(N)=O)NC(=O)CNC(=O)[C@H](CC(C)C)NC(=O)[C@H](CC(C)C)NC(=O)[C@H](CCCCN)NC(=O)[C@H](CO)NC(=O)[C@H](Cc1ccccc1)NC(=O)[C@H](CC(=O)O)NC(=O)[C@H](CO)NC(=O)[C@@H](NC(=O)[C@H](Cc1ccccc1)NC(=O)[C@@H](NC(=O)CNC(=O)[C@H](CC(=O)O)NC(=O)[C@H](C)NC(=O)[C@@H](N)Cc1cnc[nH]1)C(C)C)[C@@H](C)O)C(N)=O	none (no result: KDM4E inh)
COc1ccc2ccccc2c1/C=N/Nc1ccc(Cl)c(C(=O)O)c1	none (no result: KDM4E inh, RECQ1 inh)
CCCCC(=O)N(Cc1ccc(-c2ccccc2-c2nn[nH]n2)cc1)[C@@H](C(=O)O)C(C)C	none (no result: KDM4E inh, BLM inh, TDP1 inh, RECQ1 inh, KAT2A inh)
Oc1c(C(Nc2cccc(C(F)(F)F)c2)c2ccncc2)ccc2cccnc12 (stereo unspecified)	KDM4E inh inconclusive
COc1cc2cc3c(N)c(C(=O)Nc4sc(C)c(C)c4C#N)sc3nc2cc1OC	KDM4E inh inconclusive, BLM inh 32µM, RECQ1 inh 10µM, APEX1 inh 13µM
Nc1nc2ccccc2[nH]1	none (no result: KDM4E inh)
O=C(CNC1CCCCCC1)Nc1ccc(N2CCCC2)cc1	none

Screening data from PubChem.
